Assay results taken from PubChem BioAssay (NCATS).
Values joined by “and” are separate entries in the source; they are usually repeats but may differ in a detail not shown here. Identical values can stand only once. Results filed as inconclusive are left out. The source holds several records for some structures; these can differ, active in one and inactive in another. Active and inactive are the calls of the source. Unless noted, calls follow the shape of the dose curve; as a rule, active = well fitted curve in the direction sought with a large enough effect; inconclusive = small, poorly fitted or top-dose-only effect, or another doubt; inactive = no such curve, though single readings can be large; an effect the other way counts as inactive or inconclusive.

Experiments:
Es-2 = assay: Primary qHTS to identify gynecologic anti-cancer compounds using libraries of approved drugs and bioactive compounds (AID 1345084); details: Gynecologic cancer cell panel viability, ATPlite luminescence, 48 h; series mostly up to 57.5 µM; also: nearly all actives have a fitted effect of over 55% in size; also: potency is read from the fitted curve at half-maximal effect
Method in brief: (§1)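 Five-point cytotoxicity, 48 h drug exposure at 37 C, 5% CO2, on cells seeded 16 h beforehand. ATP content read by ATPlite luminescence.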

HeLa = assay: as above; details: Gynecologic cancer cell panel viability, ATPlite luminescence, 48 h; series mostly up to 57.5 µM
Method in brief: as §1

Hek293T = assay: as above; details: Gynecologic cancer cell panel viability, ATPlite luminescence, 48 h, control line for the selectivity index; series mostly up to 57.5 µM
Method in brief: as §1

JEG-3 = assay: as above; details: Gynecologic cancer cell panel viability, ATPlite luminescence, 48 h; series mostly up to 57.5 µM
Method in brief: as §1

OV90 = assay: as above; details: Gynecologic cancer cell panel viability, ATPlite luminescence, 48 h; series mostly up to 57.5 µM
Method in brief: as §1

PA-1 = assay: as above; details: Gynecologic cancer cell panel viability, ATPlite luminescence, 48 h; series mostly up to 57.5 µM
Method in brief: as §1

SKOV3 = assay: as above; details: Gynecologic cancer cell panel viability, ATPlite luminescence, 48 h; series mostly up to 57.5 µM
Method in brief: as §1

Tov-21-G = assay: as above; details: Gynecologic cancer cell panel viability, ATPlite luminescence, 48 h; series mostly up to 57.5 µM
Method in brief: as §1

Tov112D = assay: as above; details: Gynecologic cancer cell panel viability, ATPlite luminescence, 48 h; series mostly up to 57.5 µM
Method in brief: as §1

[1] = Drug repurposing screens with cells derived from glioblastoma tumor samples (AID 1345199); details: GBM patient neurospheres viability, ATP luminescence, 48 h; also: nearly all actives have a fitted effect of over 40% in size; also: potency is read from the fitted curve at half-maximal effect; as to activity, negative = cell killing: % is scaled to controls: 0 for no effect and ±100 for the full control effect
Method in brief: (§2)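 Four patient lines of CD133+ GBM neurospheres were screened at several concentrations; hits were retested in those lines plus three slower-growing GBM lines, using 48-hour treatment and ATP-based viability.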

astro = assay: as above; details: viability, ATP luminescence, 48 h; series mostly up to 45.9 µM
Method in brief: as §2

[2] = target: Nuclear receptor subfamily 1 group I member 2 (Rattus norvegicus) (UniProt Q9R1A7); assay: qHTS assay for small molecule activators of the rat pregnane X receptor (rPXR) signaling pathway (AID 651751; call rule not given here; also: 0% is about no effect); details: rPXR reporter cells, luciferase (One-Glo), 24 h
Sequence of Nuclear receptor subfamily 1 group I member 2 (Rattus norvegicus) (Q9R1A7 whole entry, looked up): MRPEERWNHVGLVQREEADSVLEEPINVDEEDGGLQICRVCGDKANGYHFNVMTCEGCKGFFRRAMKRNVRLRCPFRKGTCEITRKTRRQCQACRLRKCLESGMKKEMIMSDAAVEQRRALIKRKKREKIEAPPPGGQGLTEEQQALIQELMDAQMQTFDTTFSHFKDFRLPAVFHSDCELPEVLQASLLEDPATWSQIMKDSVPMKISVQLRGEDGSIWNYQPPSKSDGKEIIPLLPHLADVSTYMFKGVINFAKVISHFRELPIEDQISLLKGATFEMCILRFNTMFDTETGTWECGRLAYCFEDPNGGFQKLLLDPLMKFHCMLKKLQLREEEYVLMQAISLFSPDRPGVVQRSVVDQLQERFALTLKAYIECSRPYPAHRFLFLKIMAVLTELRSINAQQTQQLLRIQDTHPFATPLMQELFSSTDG

[3] = qHTS assay for small molecule activators of the human pregnane X receptor (PXR) signaling pathway (AID 720659; call rule not given here; also: 0% is about no effect); details: DPX-2 HepG2 CYP3A4-luciferase, 24 h; series mostly up to 92.3 µM
[4] = at 45.9 µM (top of the series), tumour line B
[5] = at 45.9 µM (top of the series), tumour line D
[6] = at 91.6 µM (top of the series), tumour line B
[7] = at 91.6 µM (top of the series), tumour line D
[8] = at 46 µM (top of the series), tumour line A

CN1CCC(O)(c2ccc(F)cc2)C(C(=O)c2ccc(F)cc2)C1 (centres undefined)
inactive: Potency (Es-2) | Potency (HeLa) | outcome (Hek293T) | outcome (JEG-3) | Potency (OV90) | Potency (PA-1) | outcome (SKOV3) | Potency (Tov-21-G) | Potency (Tov112D) | Potency (astro)
active: Potency ([1]; tumour line A) 12.6 µM | Potency ([1]; tumour line B) 28.2 µM

O=P1(N(CCCl)CCCl)NCCCO1 (centres undefined)
inactive: Potency (Es-2) | Potency (HeLa) | outcome (Hek293T) | outcome (JEG-3) | Potency (OV90) | Potency (PA-1) | Potency (Tov-21-G) | Potency (Tov112D) | activity, negative = cell killing [1, 4] -0.921% | activity, negative = cell killing [1, 5] 1.42% | max response [2] 6.19% and -0.989% | outcome [3]

CCN[C@H](C)Cc1cccc(C(F)(F)F)c1
inactive: Potency (Es-2) | Potency (HeLa) | outcome (Hek293T) | outcome (JEG-3) | Potency (OV90) | Potency (PA-1) | outcome (SKOV3) | Potency (Tov-21-G) | Potency (Tov112D) | activity, negative = cell killing [1, 6] -5.97% | activity, negative = cell killing [1, 7] -5.78% | Potency (astro)

COP(=S)(OC)Oc1ccc(SC)c(C)c1
inactive: Potency (Es-2) | Potency (HeLa) | outcome (Hek293T) | outcome (JEG-3) | Potency (OV90) | outcome (SKOV3) | Potency (Tov-21-G) | Potency (Tov112D) | activity, negative = cell killing [1, 4] -12.6% | activity, negative = cell killing [1, 5] -10.9% | activity, negative = cell killing [1, 8] -25.3% | Potency (astro) | max response [2] -3.65% and 2.94% | outcome [3]

CCN[C@@H](C)Cc1ccccc1
inactive: Potency (Es-2) | Potency (HeLa) | outcome (Hek293T) | outcome (JEG-3) | Potency (OV90) | Potency (PA-1) | outcome (SKOV3) | Potency (Tov-21-G) | Potency (Tov112D) | activity, negative = cell killing ([1]; at 108 µM (top of the series), tumour line B) -6.22% | activity, negative = cell killing ([1]; at 108 µM (top of the series), tumour line D) -20.9% | Potency (astro)

C[C@]12CCC(=O)C=C1CC[C@@H]1[C@@H]2CC[C@@]2(C)[C@H]1CC[C@]2(C)O
inactive: Potency (Es-2) | outcome (Hek293T) | outcome (JEG-3) | Potency (OV90) | Potency (PA-1) | Potency (Tov-21-G) | Potency (Tov112D) | activity, negative = cell killing [1, 4] -4.4% and -14.4% | activity, negative = cell killing [1, 5] -24.9% and -19.8% | Potency (astro)
active: Potency (HeLa) 22.4 µM | Potency ([1]; tumour line A) 12.6 µM and 20 µM

CN1CC[C@]23c4c5ccc(O)c4O[C@H]2[C@@H](O)C=C[C@H]3[C@H]1C5
active: Potency ([1]; tumour line A) 20 µM
inactive: Potency (Es-2) | Potency (HeLa) | outcome (Hek293T) | outcome (JEG-3) | Potency (OV90) | Potency (PA-1) | outcome (SKOV3) | Potency (Tov-21-G) | Potency (Tov112D) | Potency (astro)

C=CCC1([C@H](C)CCC)C(=O)NC(=O)NC1=O
inactive: Potency (Es-2) | Potency (HeLa) | outcome (Hek293T) | outcome (JEG-3) | Potency (OV90) | Potency (PA-1) | outcome (SKOV3) | Potency (Tov-21-G) | Potency (Tov112D) | activity, negative = cell killing [1, 6] -8.55% | activity, negative = cell killing [1, 7] -0.262% | Potency (astro)

COc1cccc(C(=O)CCN[C@@H](C)[C@H](O)c2ccccc2)c1
active: Potency ([1]; tumour line A) 28.2 µM | Potency ([1]; tumour line B) 22.4 µM | Potency ([1]; tumour line D) 22.4 µM
inactive: Potency (Es-2) | Potency (HeLa) | outcome (Hek293T) | outcome (JEG-3) | Potency (PA-1) | outcome (SKOV3) | Potency (Tov-21-G) | Potency (Tov112D)

COc1c2c(cc3c1OCO3)CCN(C)C2
inactive: Potency (Es-2) | Potency (HeLa) | outcome (Hek293T) | outcome (JEG-3) | Potency (OV90) | Potency (PA-1) | outcome (SKOV3) | Potency (Tov-21-G) | Potency (Tov112D) | activity, negative = cell killing ([1]; at 21.2 µM (top of the series), tumour line B) -1.01% | activity, negative = cell killing ([1]; at 21.2 µM (top of the series), tumour line D) -13.1% | Potency (astro)

Clc1cccc(SC2CCNCC2)n1
inactive: Potency (Es-2) | Potency (HeLa) | outcome (Hek293T) | outcome (JEG-3) | Potency (OV90) | Potency (PA-1) | outcome (SKOV3) | Potency (Tov-21-G) | Potency (Tov112D)
active: Potency (astro) 35.5 µM

C[C@H]1[C@@H]2Cc3ccc(O)cc3[C@@]1(C)CCN2C
inactive: Potency (Es-2) | Potency (HeLa) | outcome (Hek293T) | outcome (JEG-3) | Potency (PA-1) | outcome (SKOV3) | Potency (Tov-21-G) | Potency (Tov112D) | activity, negative = cell killing ([1]; at 231 µM (top of the series), tumour line B) -0.237% | activity, negative = cell killing ([1]; at 231 µM (top of the series), tumour line D) -19.7% | Potency (astro)
active: Potency ([1]; tumour line A) 112 µM

Nc1ccc([As](=O)(O)O)cc1
inactive: Potency (Es-2) | Potency (HeLa) | outcome (Hek293T) | outcome (JEG-3) | Potency (OV90) | Potency (PA-1) | Potency (Tov-21-G) | Potency (Tov112D) | activity, negative = cell killing [1, 4] -5.35% | activity, negative = cell killing [1, 5] -5.12% | activity, negative = cell killing [1, 8] -21.8% | Potency (astro) | max response [2] 3.51% | outcome [3]

CN1C(=O)CCS(=O)(=O)C1c1ccc(Cl)cc1 (centres undefined)
inactive: Potency (Es-2) | Potency (HeLa) | outcome (Hek293T) | outcome (JEG-3) | Potency (OV90) | Potency (PA-1) | Potency (Tov-21-G) | Potency (Tov112D) | activity, negative = cell killing [1, 4] -12.1% and -22.6% | activity, negative = cell killing [1, 5] -13.6% and -16.2% | activity, negative = cell killing [1, 8] -23.1% and -4.54% | Potency (astro)

COc1cccc2c1C(=O)c1c(O)c3c(c(O)c1C2=O)C[C@@](O)(C(=O)CO)CC3OC1CC(N2CCOC(OC)C2)C(O)C(C)O1 (some centres undefined)
active: Potency (HeLa) 0.224 µM | Potency (OV90) 0.447 µM | Potency (Tov-21-G) 0.1 µM | Potency (Tov112D) 0.1 µM

C[C@]12CCC(=O)C=C1CC[C@@H]1[C@H]3CC[C@](C)(O)[C@@]3(C)CC[C@@H]12
inactive: Potency (Es-2) | outcome (JEG-3) | Potency (Tov-21-G) | activity, negative = cell killing [1, 6] -15.6%
active: Potency (HeLa) 31.6 µM | Potency ([1]; tumour line A) 39.8 µM

O=C(Nc1ccc(Br)cc1)c1cc(Br)cc(Br)c1O
inactive: outcome (Hek293T) | Potency (PA-1) | outcome (SKOV3) | Potency (Tov-21-G) | Potency (Tov112D)
active: Potency (astro) 7.08 µM

O=C(O)/C=C\C(=O)O
inactive: activity, negative = cell killing [1, 4] 0.272% | activity, negative = cell killing [1, 5] -6.85% | activity, negative = cell killing [1, 8] -28.3% | activity, negative = cell killing ([1]; at 46.1 µM (top of the series), tumour line C) 3.02% | Potency (astro)
